The target in one test is Albumin (Bos taurus) (UniProt P02769). In words: compounds binding labelled BSA control protein – biochemical, small-molecule microarray, Alexa647 label, 635/667 nm fluorescence, artefact control for SMM control protein annotation, profiling panel (AID 1118).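 Also: score merges 667 nm emission intensity and signal-to-noise per printed compound spot.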 Conditions: BSA-A647 binding, fluorescence 635 nm, higher = more signal.
Test [1] in a line: probe aXIP binding to arrayed compounds – biochemical, NeuroSMM set, 635/667 nm fluorescence, primary screen (AID 1119).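 Also: probe is the protein aXip251-270 applied at 1 µg/mL to compound-printed slides; binding of probe to printed compounds measured as 667 nm fluorescence plus signal to noise.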 Conditions: small-molecule microarray, higher = more signal, called active from +8 up or from −8 down.
Test [2] in a line: probe aNOTCH3 binding on compound microarray – biochemical, small-molecule microarray, 635/667 nm fluorescence, primary screen (AID 1120).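 Also: probe is a biotin-tagged antibody raised against NOTCH3 rather than NOTCH3 protein; score merges spot fluorescence near 667 nm with spot signal to noise.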 Conditions: higher = more signal.
Test [3] is described as follows: probe aNOTCH2 binding on compound microarray – biochemical, small-molecule microarray, 635/667 nm fluorescence, primary screen (AID 1121).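 Also: score merges feature fluorescence read at 667 nm with its signal to noise.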 Conditions: higher = more signal.
Test [4] addresses Carbonic anhydrase 2 (Homo sapiens) (UniProt P00918). The test can be described thus: compounds binding carbonic anhydrase 2 – biochemical, small-molecule microarray, Alexa647-labelled CAII, profiling panel (AID 1122). The settings on record: CAII-A647 binding fluorescence, higher = more signal.
Test [5] in a line: COS7 lysate on small-molecule microarray, probe aHis, 635 nm (AID 1123).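 Also: z-score combines 667nm fluorescence intensity with signal-to-noise per printed compound spot.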 The settings on record: COS7 cell lysate, fluorescence, higher = more signal.
Test [6] can be described thus: probe aLAP1 signal on lysate-treated microarray – cell lysate, small-molecule microarray, COS7 lysate, primary screen (AID 1124).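 Also: lysate comes from COS7 cells expressing LAP1 and is applied at 0.3 µg/mL; score merges spot fluorescence near 667 nm with signal-to-noise over triplicate slides.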 The settings on record: probe aLAP1, fluorescence, higher = more signal.
Another test relates to Sam68 (KHDRBS1). In words: compounds binding KHDRBS1 protein – biochemical, small-molecule microarray, 635 nm fluorescence, primary screen (AID 1125).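 Also: score merges 667 nm channel intensity with signal to noise over triplicate slides.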 Conditions: higher = more signal.
Test [7] has as its system Chordin-like protein 2 (CHRDL2). In words: compounds binding chordin-like 2 – biochemical, small-molecule microarray, 635 nm fluorescence, primary screen (AID 1126).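 Also: printed compound slides probed with Chrdl2 protein at 4 µg/mL for 1 h at 4 C; score merges 667 nm emission intensity with signal to noise over three replicate slides.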 Conditions: fluorescence 635 nm, higher = more signal.
The target in test [8] is Concanavalin-A (Canavalia ensiformis) (UniProt P02866). The test can be described thus: compounds binding concanavalin A lectin – biochemical, small-molecule microarray, Alexa647 label, 635 nm, artefact control for SMM control protein annotation, primary screen (AID 1127).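 Also: z combines 667 nm emission intensity with signal-to-noise across three replicate slides.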 Conditions: ConA-A647 binding fluorescence, higher = more signal.
A short description of test [9]: compounds binding Alexa647 anti-His antibody – biochemical, small-molecule microarray, 635 nm fluorescence, artefact control for SMM control protein annotation, primary screen (AID 1128).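 Also: score merges feature fluorescence with signal-to-noise for each printed compound spot.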 The settings on record: higher = more signal.
Test [10] deals with Human papillomavirus type 1a E7 protein (residues 1-88). In words: HPV1a E7 small-molecule binders, primary screen, biochemical, small-molecule microarray, residues 1-88, 635 nm (AID 1129). The settings on record: small-molecule microarray binding, fluorescence 635 nm; higher = more signal.
Test [11] has as its target Focal adhesion kinase 1 (Homo sapiens) (UniProt Q05397). The test can be described thus: PTK2 protein binding on printed compound slides – biochemical, small-molecule microarray, 635/667 nm fluorescence, BSA, DTT, primary screen (AID 1130).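 Also: composite of spot emission at 667 nm and signal to noise over triplicate slides.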 Conditions: 635 nm fluorescence, higher = more signal.
Test [12] concerns Fibrinogen (Alexa647-labelled). The test can be described thus: Alexa647-fibrinogen binding to printed small molecules – biochemical, small-molecule microarray, 635/667 nm fluorescence, artefact control for SMM control-protein annotation, profiling panel (AID 1131).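 Also: z-score merges 667 nm fluorescence with per-spot signal-to-noise over triplicate slides.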 The settings on record: fibrinogen-A647 binding fluorescence, higher = more signal.
The target in test [13] is Follistatin (Homo sapiens) (UniProt P19883). The test can be described thus: FST protein binding to printed compounds – biochemical, small-molecule microarray, 635/667 nm fluorescence, primary screen (AID 1132). Conditions: 635 nm fluorescence, higher = more signal.
Test [14] has as its target Fibroblast growth factor 2 (Homo sapiens) (UniProt P09038). In words: basic fibroblast growth factor binding to printed compounds – biochemical, small-molecule microarray, 635/667 nm fluorescence, primary screen (AID 1133). Conditions: FGF2, fluorescence 635/667, higher = more signal.
A short description of test [15]: JC-1 mitochondrial potential readout, lung cancer cells – cell-based, A549, JC-1 fluorescence, basal, 24 h, 100 nL, profiling panel (AID 1138).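 Also: A549 lung adenocarcinoma cells under basal conditions with no added stimulus; test concentration not given here.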 Conditions: higher = more signal.
In the next test the test system is Lefty1. The test can be described thus: Lefty1 protein binding to printed compounds – biochemical, small-molecule microarray, 635/667 nm fluorescence, primary screen (AID 1139). The settings on record: fluorescence 635/667, higher = more signal.
The test system of test [16] is wheat germ agglutinin (Triticum aestivum), Alexa647-labelled. In words: Alexa647-WGA lectin binding to printed small molecules – biochemical, small-molecule microarray, 635/667 nm fluorescence, artefact control for SMM control-protein annotation, profiling panel (AID 1140).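 Also: score merges 667 nm feature emission with signal to noise over triplicate slides.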 Conditions: WGA-A647 binding, 635 nm fluorescence, higher = more signal.
The target of test [17] is Luciferin 4-monooxygenase (Photinus pyralis) (UniProt P08659). In words: inhibition of purified Photinus pyralis luciferase – biochemical, luminescence, purified enzyme, 2006 set, primary screen (AID 1141).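 Also: cell-free assay with purified firefly luciferase at 100 ng per well in PBS; test concentration not given here.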 The settings on record: purified firefly luciferase, SteadyGlo luminescence, 30 min; higher = more signal, called active from +8 up or from −8 down.

The structures appear in SMILES notation. Active and inactive are the calls of the source.

Sequence of Fibroblast growth factor 2 (Homo sapiens) (P09038 whole entry, looked up): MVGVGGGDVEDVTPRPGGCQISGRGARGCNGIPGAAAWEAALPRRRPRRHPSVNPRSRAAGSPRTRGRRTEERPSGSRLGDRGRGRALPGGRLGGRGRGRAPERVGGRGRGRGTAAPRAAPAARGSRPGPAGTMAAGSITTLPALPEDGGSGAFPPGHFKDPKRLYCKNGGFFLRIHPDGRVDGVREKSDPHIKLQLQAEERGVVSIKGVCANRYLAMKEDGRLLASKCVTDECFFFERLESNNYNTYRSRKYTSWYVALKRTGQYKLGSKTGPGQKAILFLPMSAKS
Sequence of Follistatin (Homo sapiens) (P19883 whole entry, looked up): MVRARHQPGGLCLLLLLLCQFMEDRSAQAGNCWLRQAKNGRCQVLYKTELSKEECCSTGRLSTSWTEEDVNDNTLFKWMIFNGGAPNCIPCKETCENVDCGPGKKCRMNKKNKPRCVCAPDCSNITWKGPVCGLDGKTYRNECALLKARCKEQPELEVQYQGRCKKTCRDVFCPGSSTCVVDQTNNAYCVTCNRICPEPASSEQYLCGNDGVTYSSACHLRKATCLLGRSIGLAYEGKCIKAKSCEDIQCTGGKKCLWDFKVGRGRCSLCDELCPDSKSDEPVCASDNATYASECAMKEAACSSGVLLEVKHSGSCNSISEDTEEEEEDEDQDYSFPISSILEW
Sequence of Luciferin 4-monooxygenase (Photinus pyralis) (P08659 whole entry, looked up): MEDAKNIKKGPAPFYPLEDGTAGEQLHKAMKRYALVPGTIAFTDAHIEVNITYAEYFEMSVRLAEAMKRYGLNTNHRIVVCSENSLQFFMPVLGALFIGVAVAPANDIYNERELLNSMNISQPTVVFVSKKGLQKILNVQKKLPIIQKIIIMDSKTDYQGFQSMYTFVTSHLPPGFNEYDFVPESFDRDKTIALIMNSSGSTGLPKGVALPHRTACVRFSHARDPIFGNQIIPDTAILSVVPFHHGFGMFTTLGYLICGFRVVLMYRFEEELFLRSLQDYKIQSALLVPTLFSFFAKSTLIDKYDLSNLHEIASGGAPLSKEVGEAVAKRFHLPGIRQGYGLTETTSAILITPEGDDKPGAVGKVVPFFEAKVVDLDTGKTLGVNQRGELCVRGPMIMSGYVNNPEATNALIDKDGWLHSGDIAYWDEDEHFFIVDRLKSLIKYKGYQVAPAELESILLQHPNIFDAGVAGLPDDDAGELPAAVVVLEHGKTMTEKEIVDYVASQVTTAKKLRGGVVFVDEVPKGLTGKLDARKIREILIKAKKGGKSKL
Sequence of Concanavalin-A (Canavalia ensiformis) (P02866 whole entry, looked up): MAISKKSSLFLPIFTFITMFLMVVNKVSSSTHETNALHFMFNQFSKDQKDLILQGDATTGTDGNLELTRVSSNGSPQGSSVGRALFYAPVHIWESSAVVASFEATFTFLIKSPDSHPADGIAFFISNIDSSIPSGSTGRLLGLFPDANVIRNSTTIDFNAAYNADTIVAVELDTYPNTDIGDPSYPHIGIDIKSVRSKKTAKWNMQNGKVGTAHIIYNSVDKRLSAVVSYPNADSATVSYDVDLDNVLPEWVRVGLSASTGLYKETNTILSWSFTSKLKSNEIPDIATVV
Sequence of Albumin (Bos taurus) (P02769 whole entry, looked up): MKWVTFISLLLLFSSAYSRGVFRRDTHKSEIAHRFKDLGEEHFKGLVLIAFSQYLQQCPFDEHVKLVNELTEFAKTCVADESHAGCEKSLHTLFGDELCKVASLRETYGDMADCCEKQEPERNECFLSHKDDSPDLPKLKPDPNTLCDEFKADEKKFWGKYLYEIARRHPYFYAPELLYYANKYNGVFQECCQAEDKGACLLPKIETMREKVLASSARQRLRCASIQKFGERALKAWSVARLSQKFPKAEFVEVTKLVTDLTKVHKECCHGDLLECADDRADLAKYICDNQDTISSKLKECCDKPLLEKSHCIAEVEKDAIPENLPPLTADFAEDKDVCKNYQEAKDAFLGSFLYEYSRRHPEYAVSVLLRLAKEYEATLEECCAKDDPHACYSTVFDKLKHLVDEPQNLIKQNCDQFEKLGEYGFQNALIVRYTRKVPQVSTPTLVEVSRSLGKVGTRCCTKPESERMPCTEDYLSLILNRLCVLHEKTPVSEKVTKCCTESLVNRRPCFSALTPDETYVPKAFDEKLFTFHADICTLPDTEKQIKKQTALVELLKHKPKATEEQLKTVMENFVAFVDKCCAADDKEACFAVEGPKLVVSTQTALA
Sequence of Focal adhesion kinase 1 (Homo sapiens) (Q05397 whole entry, looked up): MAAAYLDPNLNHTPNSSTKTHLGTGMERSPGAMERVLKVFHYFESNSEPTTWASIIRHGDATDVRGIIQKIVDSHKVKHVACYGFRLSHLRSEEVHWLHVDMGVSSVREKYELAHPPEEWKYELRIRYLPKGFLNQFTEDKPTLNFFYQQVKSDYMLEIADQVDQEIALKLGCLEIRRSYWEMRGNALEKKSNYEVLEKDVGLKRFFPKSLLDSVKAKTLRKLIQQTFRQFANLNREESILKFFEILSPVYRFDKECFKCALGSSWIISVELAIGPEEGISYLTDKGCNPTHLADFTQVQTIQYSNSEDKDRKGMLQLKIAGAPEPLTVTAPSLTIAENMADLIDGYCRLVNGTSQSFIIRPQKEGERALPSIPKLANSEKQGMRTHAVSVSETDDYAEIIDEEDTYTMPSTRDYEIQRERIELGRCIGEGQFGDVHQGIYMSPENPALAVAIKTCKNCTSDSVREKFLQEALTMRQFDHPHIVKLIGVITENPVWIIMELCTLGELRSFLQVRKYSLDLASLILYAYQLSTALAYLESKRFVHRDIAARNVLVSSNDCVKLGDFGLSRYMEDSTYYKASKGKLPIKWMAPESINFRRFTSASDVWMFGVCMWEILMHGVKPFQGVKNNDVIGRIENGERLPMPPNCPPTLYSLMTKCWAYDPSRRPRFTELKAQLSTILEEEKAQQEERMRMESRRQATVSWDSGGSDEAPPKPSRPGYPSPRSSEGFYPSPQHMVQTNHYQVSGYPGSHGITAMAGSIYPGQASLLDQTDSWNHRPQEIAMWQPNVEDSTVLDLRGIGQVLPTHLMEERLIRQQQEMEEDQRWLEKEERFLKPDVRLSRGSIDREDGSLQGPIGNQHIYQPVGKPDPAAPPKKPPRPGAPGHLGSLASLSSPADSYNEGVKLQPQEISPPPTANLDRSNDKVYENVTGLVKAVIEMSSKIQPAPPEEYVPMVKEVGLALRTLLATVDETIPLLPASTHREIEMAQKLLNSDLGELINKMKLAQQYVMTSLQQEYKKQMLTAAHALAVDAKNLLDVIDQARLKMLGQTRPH

For `C=C[C@H](CO)NS(=O)(=O)c1ccc(Br)cc1`, the composite z-score with Albumin (Bos taurus) is 0.158; in [2], 0.234; in [3], -0.127; in test [4] it was -0.0876; in [5], 1; in test [6], 0.117. Besides, the composite z-score came out at 0.562 in the test on Sam68 (KHDRBS1); 0.704 in test [7]; 0.549 in test [8]; 0.461 in test [9]; 0.446 in test [10]; 0.179 in [11]. In addition, the composite z-score in [12] was found to be 0.28; in test [13], 1.06; in test [14], 0.464; with Lefty1, 0.28; in test [16], 0.279. For the same compound, the composite Z-score in test [1] was 0.058 (inactive). In addition, the figures for the z-score in [15] and in test [17] were 1.19 and -0.877 (inactive), respectively.

As for `CCCCCN1CC=CC23O[C@@H]4/C=C\CCC(C)OC(=O)C4[C@H]2C(=O)N(C(C)CO)[C@@H]3C1=O` (stereo not given in full), the composite z-score in the test with Albumin (Bos taurus) is -0.671; in test [2] it was -0.127; in test [3], -0.14; in [4] it was 0.536; in test [5], -0.0346; in [6] it was 0.169. The composite z-score in the test with Sam68 (KHDRBS1) was 0.579; in [7], -0.388; in test [8], -0.211; in [9], -0.361; in test [10] it was -0.575; in test [11], -0.521. Moreover, the composite z-score is -0.925 in test [12]; 0.274 in [13]; -0.556 in test [14]; 0.696 in the test on Lefty1; -0.721 in test [16]. Also, the composite Z-score in test [1] is -0.275 (inactive). In addition, the z-score in [15] is 0.157; in [17], -0.078 (inactive).

Take `O=C(N1CCCCC1)[C@]1(Cc2ccccc2)N=C(c2ccc(OCCCO)cc2)O[C@@H]1c1ccccc1`: the composite z-score with Albumin (Bos taurus) was 0.441; in test [2], 0.096; in [3], -0.0561; in test [4] it was 0.225; in test [5], 1.24; in test [6] it was 0.968. Further, the composite z-score was 1.18 with Sam68 (KHDRBS1); -0.862 in [7]; 1.06 in [8]; 2.63 in test [9]; 1.19 in [10]; 0.534 in [11]. Also, the composite z-score in test [12] was 0.632; in test [13], 0.301; in [14], 0.042; in the test with Lefty1 it was -0.506; in test [16] it was 0.99. For the same compound, the composite Z-score in [1] is -0.425 (inactive). Further, the z-score in test [15] is -1.62; in test [17], -0.265 (inactive).

On to `COC(=O)C(CC#Cc1ccc2c(c1)[C@]1(C(=O)N2)[C@H](C(=O)Nc2nc3ccccc3s2)[C@H]2C(=O)O[C@H](c3ccccc3)[C@H](c3ccccc3)N2[C@@H]1c1ccccc1OCCO)C(=O)OC`, for which the composite z-score is 0.987 in the test with Albumin (Bos taurus); 0.116 in test [2]; -0.0859 in test [3]; 0.663 in test [4]; 1.69 in test [5]; 0.636 in test [6]. Also, the composite z-score was 1.3 with Sam68 (KHDRBS1); -0.154 in test [7]; 1.14 in test [8]; 1.41 in test [9]; 1.24 in test [10]; 1.04 in [11]. The composite z-score was found to be 0.964 in test [12]; 0.931 in test [13]; 0.452 in [14]; 0.625 with Lefty1; 1.29 in test [16]. For the same compound, in test [1], the composite Z-score is -0.323 (inactive). The z-score in [15] is -2.25; in test [17], -0.293 (inactive).

With `C=C(COC)C(=O)CC[C@@H](OC(C)=O)c1ccc(CO)o1`, the composite z-score with Albumin (Bos taurus) was -0.0861; in test [2] it was -0.0311; in test [3] it was 0.169; in test [4], 0.662; in test [5], -0.137; in [6] it was -0.311. The composite z-score with Sam68 (KHDRBS1) is 0.298; in test [7], 1.13; in [8], 0.0796; in test [9], -0.555; in test [10], -0.724; in [11], -0.285. Further, the composite z-score in test [12] is 0.966; in [13] it was 1.33; in test [14] it was 1.32; in the test with Lefty1, 1.73; in test [16] it was 0.397. In test [1], the composite Z-score is 0.365 (inactive). Besides, the results for the z-score in [15] and in test [17] were -0.57 and -1.15 (inactive), respectively.

With `CCN(CC)c1ccc(N2CC=CC34O[C@@H]5C=CCCOC(=O)C5[C@H]3C(=O)N(CCCCCCO)[C@@H]4C2=O)cc1` (stereo not given in full), the composite z-score with Albumin (Bos taurus) was 0.254; in [2] it was -0.276; in test [3] it was -0.203; in test [4], 0.885; in test [5] it was 2.79; in test [6], 1.46. Besides, the composite z-score with Sam68 (KHDRBS1) was 0.114; in [7], -0.489; in [8], -0.1; in [9] it was 1.43; in test [10] it was 0.321; in test [11], 0.899. The composite z-score in [12] was -1.15; in [13], -0.372; in test [14] it was -0.551; with Lefty1, 0.0079; in test [16], 0.623. Further, the composite Z-score in test [1] is 0.469 (inactive). The figures for the z-score in test [15] and in [17] were -0.115 and -4.35 (inactive), respectively.

As for `COCCOC(=O)N1C(=O)[C@@]2(c3cc(C#CC4(O)CCCCCC4)ccc31)[C@H](c1ccccc1OCCO)N1[C@H](c3ccccc3)[C@H](c3ccccc3)OC(=O)[C@H]1[C@@H]2C(=O)N1CCN(c2ncccn2)CC1`, the composite z-score was 0.781 with Albumin (Bos taurus); -0.0313 in [2]; -0.0432 in test [3]; 0.596 in test [4]; 1.12 in test [5]; 0.384 in test [6]. In addition, the composite z-score in the test on Sam68 (KHDRBS1) was 1.29; in test [7], 0.336; in [8], 1.09; in test [9], 0.701; in [10], 1.05; in test [11], 0.782. Besides, the composite z-score turned out to be 0.662 in test [12]; 1.19 in test [13]; 0.846 in test [14]; 0.702 in the test with Lefty1; 0.764 in test [16]. The composite Z-score in test [1] is -0.291 (inactive). Further, the z-score in [15] was -1.13; in test [17] it was -1.04 (inactive).

As for `O=C1C[C@@](C(=O)NC2CC2)(c2ccc([N+](=O)[O-])cc2)[C@@H](c2ccc(CO)cc2I)N1C1CCCCC1`, the composite z-score was 0.554 with Albumin (Bos taurus); 0.0596 in [2]; -0.14 in test [3]; 0.452 in test [4]; 1.77 in test [5]; -0.0328 in test [6]. The composite z-score was 1.29 in the test on Sam68 (KHDRBS1); 0.397 in test [7]; 1.04 in test [8]; 0.342 in test [9]; 1.24 in test [10]; -0.109 in test [11]. Further, the composite z-score in test [12] was found to be 0.895; in test [13] it was 1.24; in [14], 1.27; in the test with Lefty1, 1.14; in test [16] it was 0.587. In test [1], the composite Z-score is 0.142 (inactive). The z-score in test [15] was 1.75; in test [17] it was -0.234 (inactive).

The values above are taken from PubChem BioAssay.
